This passage reports Potency, outcome and activity change, positive = activation results from PubChem BioAssay (Tox21).

Unmarked numbers belong to inactive results. Inconclusive results are not listed. Activity calls are given as the source filed them. Unless noted, calls follow the shape of the full dose curve.

Experiment [1] can be described thus: qHTS assay to identify small molecule antagonists of the estrogen related receptor signaling pathway with the pleiotropic PPARgamma coactivator (PGC) from Tox21 10K library (AID 1224841; call rule not given here; also: actives are mostly falling curves and most rising ones were filed inactive; nearly all actives have a fitted effect of over 50% in size; also: potency is read from the fitted curve at half-maximal effect). The method, boiled down:
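Antagonism in this quantitative HTS is taken from loss of luciferase signal in PGC/ERR cells. Cells (2,000/well) are treated with compounds in DMSO after a 6 h settling period and read by One-Glo luminescence after 18 h.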

Experiment [2] can be described thus: qHTS assay to identify small molecule agonists of the estrogen related receptor signaling pathway with the pleiotropic PPARgamma coactivator (PGC) from Tox21 10K library (AID 1224842; active = well fitted curve in the direction sought with a large enough effect in the repeat runs; an effect the other way counts as inactive or inconclusive; also: nearly all actives have a fitted effect of over 15% in size). The essentials: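 PGC/ERR reporter cell line, 2,000 cells per well, incubated 6 h at 37 C before 23 nL compound in DMSO was added. After 18 h at 37 C, One-Glo luminescence read following 30 min at room temperature.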
A general note: qHTS replaces the single test concentration by a dilution series.

Experiment [3] concerns the target Thyrotropin receptor (Homo sapiens) (UniProt P16473). The experiment in a line: qHTS assay to identify small molecule agonists of the thyroid stimulating hormone receptor (TSHR) signaling pathway (AID 1224843). Also: nearly all actives have a fitted effect of over 45% in size. The essentials: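 TSHR-HEK293 cells in agonist mode, 30 min room-temperature step, then cAMP measured by competitive HTRF (cAMP-d2 with anti-cAMP cryptate) after 1 h at room temperature. Tested at 15 concentrations in triplicate.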

The nature of experiment [4]: qHTS assay to identify small molecule agonists of the hypoxia (HIF-1) signaling pathway - cell viability counter screen (AID 1224844). Also: nearly all actives have a fitted effect of over 50% in size. The essentials: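 Tox21 10K compounds were added to HRE-bla ME-180 cells (0.5% dialyzed FBS) and incubated 17 hrs at 37C; ATP-based CellTiter-Glo luminescence then reported cell viability in the same wells.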
A short description of experiment [5]: qHTS assay to identify small molecule agonists of H2AX (AID 1224845; active = well fitted activation curve with a large enough effect in the signal ratio in the repeat runs, not every such curve was filed as active; the % refers to the signal ratio). The essentials: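 Wild-type CHO-K1 cells, plated overnight, exposed 3hr at 37C to 15 concentrations (0.76% DMSO final). Lysed, then HTRF anti-pH2AX (S139) cryptate and anti-H2AX-d2 antibodies, 24 hr room temperature; 665/620 nm emission read.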
The nature of experiment [6]: qHTS assay to identify small molecule agonists of H2AX - cell viability counter screen (AID 1224847). Also: top concentration of the series differs between compounds; nearly all actives have a fitted effect of over 30% in size. The method, boiled down:
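For this counter screen, overnight-attached CHO-K1 cells received test compounds (15 concentrations, 0.76% DMSO final); 3 hr later at 37C, CellTiter-Glo reagent was added and luminescence recorded after 30 min at room temperature.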

Experiment [7] is described as follows: qHTS assay to identify small molecule antagonists of the estrogen related receptor (ERR) signaling pathway from Tox21 library (AID 1224848; active = well fitted curve in the direction sought with a large enough effect in the repeat runs; an effect the other way counts as inactive or inconclusive; also: nearly all actives have a fitted effect of over 50% in size). The essentials:
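ERR reporter cell line (from NTP) seeded 2,000 cells/well, rested 6 h at 37 C/5% CO2, then pin-dosed with compounds in DMSO. After 18 h at 37 C, ONE-Glo added; luminescence read after 30 min at room temperature.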

Experiment [8] can be described thus: qHTS assay to identify small molecule agonists of the estrogen related receptor (ERR) signaling pathway from Tox21 library (AID 1224849). Also: nearly all actives have a fitted effect of over 15% in size. Conditions: ERR reporter cell line, ONE-Glo luciferase, 18 h; at 92.4 µM (top of the series) unless noted. The essentials: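 Agonist signal is luciferase luminescence from an ERR reporter cell line treated 18 h at 37 C with DMSO-dissolved compounds, read 30 min after ONE-Glo addition at room temperature.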

Experiment [9] can be described thus: qHTS RealTime-Glo MT Cell Viability Assay in HepG2 cells - 24 hour (AID 1224867; active = well fitted curve in the direction sought with a large enough effect in the repeat runs; an effect the other way counts as inactive or inconclusive; also: nearly all actives have a fitted effect of over 50% in size). The method, boiled down: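 HepG2 suspension premixed with RealTime-Glo reagents is plated at 600 cells per well and left 5 h at 37 C/5% CO2. Compounds in DMSO then go in, and bioluminescence reflecting viable cell number is recorded over 40 h.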
Experiment [10] is described as follows: qHTS assay to identify small molecule agonists of the hypoxia (HIF-1) signaling pathway (AID 1224846; active = well fitted activation curve with a large enough effect in the signal ratio in the repeat runs, not every such curve was filed as active; the % refers to the signal ratio). The method, boiled down: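 Steps: seed ME-180 HRE-bla cells (2,000/well, 0.5% dialyzed FBS); incubate 5 hrs at 37C; pin-transfer compounds or DMSO; incubate 17 hrs; add LiveBLAzer B/G substrate CCF4-AM; measure reporter activation by FRET.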
% is scaled to controls: 0 for no effect and ±100 for the full control effect.

Thyrotropin receptor (Homo sapiens), sequence (P16473 whole entry, looked up): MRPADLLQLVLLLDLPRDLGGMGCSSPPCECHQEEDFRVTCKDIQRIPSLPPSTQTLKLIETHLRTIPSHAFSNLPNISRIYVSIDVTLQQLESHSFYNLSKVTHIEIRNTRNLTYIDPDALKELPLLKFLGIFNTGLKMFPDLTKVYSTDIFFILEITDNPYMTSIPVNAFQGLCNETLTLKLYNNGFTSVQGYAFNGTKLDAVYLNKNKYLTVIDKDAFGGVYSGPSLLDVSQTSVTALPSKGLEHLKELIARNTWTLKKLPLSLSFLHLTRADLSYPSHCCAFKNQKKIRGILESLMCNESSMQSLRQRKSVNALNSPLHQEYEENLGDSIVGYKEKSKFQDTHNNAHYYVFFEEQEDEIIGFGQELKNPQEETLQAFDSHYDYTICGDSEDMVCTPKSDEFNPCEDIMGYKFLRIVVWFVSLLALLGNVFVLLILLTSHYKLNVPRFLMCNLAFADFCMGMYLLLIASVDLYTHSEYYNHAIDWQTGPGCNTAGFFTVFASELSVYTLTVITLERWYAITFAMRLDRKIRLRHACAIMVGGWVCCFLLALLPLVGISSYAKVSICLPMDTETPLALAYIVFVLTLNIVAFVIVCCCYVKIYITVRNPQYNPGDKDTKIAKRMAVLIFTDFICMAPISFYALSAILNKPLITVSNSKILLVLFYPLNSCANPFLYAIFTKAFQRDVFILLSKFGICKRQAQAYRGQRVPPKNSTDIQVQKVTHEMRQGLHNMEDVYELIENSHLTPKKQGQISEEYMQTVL

In the case of `CC[C@@]1(c2ccccc2)NC(=O)N(C)C1=O`, the Potency result in experiment [1], in experiment [2] and in experiment [3] was “inactive” throughout. Moreover, the compound was called inactive in [4], in experiment [5], in [6], in [7] and in [9]. Also, the activity change, positive = activation in [8] is 3.28% [at 42.5 µM].
On to `CCN1CCN(C(=O)N[C@@H](C(=O)N[C@@H]2C(=O)N3[C@@H]2SC(C)(C)[C@H]3C(=O)O)c2ccccc2)C(=O)C1=O`, for which the Potency result in [1], in [2] and in experiment [3] was “inactive” in each case. The compound was classed as inactive in experiment [4], in experiment [5], in experiment [6], in [7] and in experiment [9]. Further, the activity change, positive = activation in [8] is 8.89% [at 42.5 µM].
Take `O=C1Nc2ccccc2C1=O`: the Potency in experiment [1] is 13.6 µM (active). Also, the Potency result in experiment [2] and in [3] was “inactive” each time. In addition, the call in experiment [4], in experiment [5], in experiment [10], in experiment [6], in experiment [7] and in experiment [9] was inactive.
As for `CC(=O)Nc1ccc(OCCOCCOc2ccc(NC(C)=O)cc2)cc1`, the Potency entry in experiment [1], in experiment [2] and in experiment [3] was “inactive” throughout. Moreover, the compound was classed as inactive in [4], in experiment [5], in [10] and in [6]. Also, the activity change, positive = activation in experiment [8] is -16.6% [at 42.5 µM].
On to `CCC(C)c1nccnc1OC` (stereo not given), for which the Potency result in experiment [1], in [2] and in experiment [3] was “inactive” throughout. Further, the compound was classed as inactive in experiment [4], in experiment [5], in [10], in experiment [6], in experiment [7] and in experiment [9]. In addition, in experiment [8], the activity change, positive = activation is 1.46%.
Regarding `Cc1ccc(OC(=O)CC(C)C)cc1`, the Potency result in experiment [1], in experiment [2] and in experiment [3] was “inactive” in each case. For the same compound, the outcome in experiment [4], in experiment [5], in [6], in experiment [7] and in [9] was inactive.
On to `CN1C(CCl)Nc2cc(Cl)c(S(N)(=O)=O)cc2S1(=O)=O` (stereo not given), for which the Potency result in experiment [1] and in experiment [2] was “inactive” in each case. In addition, the call in experiment [4], in [5], in [10], in [6] and in experiment [7] was inactive.
Turning to `CCC(C)(C)C`, the Potency entry in experiment [1], in [2] and in experiment [3] was “inactive” in each case. Further, the compound was classed as inactive in [4], in experiment [5], in [10], in experiment [6], in experiment [7] and in experiment [9].
With `C=CC(=O)CC`, the Potency result in [1], in [2] and in experiment [3] was “inactive” each time. Moreover, the result in [4], in [5], in experiment [10], in [6], in [7] and in experiment [9] was inactive. In addition, the activity change, positive = activation in experiment [8] is -1.79%.
Regarding `C/C=C(\C)C(=O)OC/C=C(\C)CCC=C(C)C`, the Potency entry in [1] and in [2] was “inactive” each time. Besides, the outcome in experiment [4], in experiment [5], in experiment [10], in experiment [6] and in experiment [7] was inactive. Further, the activity change, positive = activation in experiment [8] was 10.5%.
In the case of `C[C@@H](CN1CC(=O)NC(=O)C1)N1CC(=O)NC(=O)C1`, the Potency result in experiment [1] and in experiment [2] was “inactive” each time. Besides, the compound was classed as inactive in experiment [4], in [5], in experiment [10], in experiment [6], in [7] and in experiment [9]. Moreover, the activity change, positive = activation in [8] is 3.58% [at 42.5 µM].
As to `N[C@H]1C(O)O[C@H](CO)[C@@H](O)[C@@H]1O` (stereo not given in full), the Potency result in experiment [1], in [2] and in experiment [3] was “inactive” each time. Also, the compound was called inactive in [4], in [5], in [10], in [6], in experiment [7] and in experiment [9].
`Cc1nnc(C(=O)NC(C)(C)c2nc(C(=O)NCc3ccc(F)cc3)c(O)c(=O)n2C)o1`: the Potency result in experiment [1], in experiment [2] and in experiment [3] was “inactive” each time. The outcome in experiment [4], in experiment [5], in [10], in [6] and in experiment [7] was inactive. For the same compound, the activity change, positive = activation in experiment [8] is 9.04% [at 42.5 µM].
With `CC(C)(Sc1cc(C(C)(C)C)c(O)c(C(C)(C)C)c1)Sc1cc(C(C)(C)C)c(O)c(C(C)(C)C)c1`, the Potency entry in experiment [1], in experiment [2] and in experiment [3] was “inactive” throughout. The call in experiment [4], in experiment [5], in experiment [6], in experiment [7] and in experiment [9] was inactive.
In the case of `COC(=O)/C=C(\C)CCC=C(C)C`, the Potency result in experiment [1], in experiment [2] and in experiment [3] was “inactive” in each case. Also, the result in experiment [4], in experiment [5], in [10], in [6], in [7] and in [9] was inactive. Moreover, the activity change, positive = activation in [8] was 1.22%.
Turning to `N=C(N)S(=O)O`, the Potency entry in experiment [1], in experiment [2] and in experiment [3] was “inactive” throughout. Moreover, the call in [4], in [5], in [10], in [6], in experiment [7] and in experiment [9] was inactive.
Regarding `CC/C=C/CCCCCCCCCCOC(C)=O`, the Potency result in experiment [1], in experiment [2] and in experiment [3] was “inactive” each time. Besides, the result in experiment [4], in experiment [5], in experiment [10], in experiment [7] and in experiment [9] was inactive. The activity change, positive = activation in experiment [8] is 0.111%.
For the compound `N=C(N)N`, the Potency result in [1], in [2] and in [3] was “inactive” throughout. For the same compound, the call in experiment [4], in experiment [5], in [6], in experiment [7] and in experiment [9] was inactive.
Take `O=C(O)Cc1c(Cl)ccc(Cl)c1Cl`: the Potency result in experiment [1], in experiment [2] and in [3] was “inactive” in each case. The outcome in [4], in experiment [6] and in [7] was inactive.
With `CCCCCCCCOCCC#N`, the Potency result in experiment [1], in [2] and in experiment [3] was “inactive” each time. In addition, the compound was classed as inactive in [4], in [5], in experiment [10], in experiment [6], in [7] and in experiment [9]. For the same compound, in experiment [8], the activity change, positive = activation is 3%.
Consider `COc1cnc(NS(=O)(=O)c2ccc(N)cc2)nc1`, for which the Potency result in experiment [1], in experiment [2] and in [3] was “inactive” throughout. In addition, the compound was called inactive in experiment [4], in experiment [5], in [10], in [6] and in experiment [7]. In addition, the activity change, positive = activation in experiment [8] was 4.16% [at 42.5 µM].
As to `NNC(=O)OCc1ccccc1`, the Potency result in [1], in experiment [2] and in experiment [3] was “inactive” in each case. The compound was called inactive in experiment [4], in [5], in experiment [10], in [6], in experiment [7] and in [9]. Besides, in experiment [8], the activity change, positive = activation is -10.3%.
As for `CC/C=C\CCCCCCCCCCOC(C)=O`, the Potency entry in [1], in [2] and in experiment [3] was “inactive” each time. Moreover, the call in experiment [5], in experiment [6], in experiment [7] and in experiment [9] was inactive. Besides, the activity change, positive = activation in [8] was 0.807%.
Take `CC/C=C\CCOC(=O)c1ccccc1`: the Potency entry in experiment [1], in [2] and in experiment [3] was “inactive” throughout. The compound was called inactive in experiment [4], in [10], in experiment [6], in [7] and in [9]. Also, the activity change, positive = activation in experiment [8] was 5.28%.
